D1 agonist: human D1 receptor agonism; HEK293 T-REx D1 cells, calcium flux, agonist mode; activation, % at 2 µM; actives 1% (n = 360,000); in the data active = activation above about 30%; note: 0% is about no effect
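Inducible HEK293 T-REx D1 cells, force-coupled to calcium signalling, were plated at 4000 cells/well with tetracycline and held overnight at 30 C. After no-wash calcium dye loading, compound-evoked calcium rise over 180 s flagged agonists.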
D1 antag: antagonists of human D1 dopamine receptor | P21728 | HEK293 TREx D1 cells, calcium flux, dopamine EC80; stronger effect = lower value | activity change, negative = inhibition, % at 10 µM | actives 3.2% (n = 360,000) | AID 504652; in the data active = activity change below about -30%; note: % is set by controls: 0 for no effect and ±100 for the full control effect
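After overnight tetracycline induction at 30 C, force-coupled D1 HEK293 cells took up a no-wash calcium dye at room temperature. Compounds were added and monitored 180 s, and the response to EC80 dopamine was then recorded.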
D1 PAM: human D1 dopamine receptor positive modulation | actives 0.036% (n = 360,000) | HEK293 TREx D1 cells, calcium flux, dopamine EC20 potentiation | P21728 | potentiation, % at 10 µM; in the data active = potentiation above about 30%; note: 0% is about no effect
D3 antag: D3 dopamine receptor (human) antagonism | D3R cells, DiscoveRx beta-arrestin luminescence, antagonist mode; stronger effect = lower value | AID 652054 | actives 2.5% (n = 360,000) | P35462 | max response, negative = inhibition, %; in the data active = max response below about -50%; inconclusive = no clear call, values can overlap the other calls; note: % is set by controls: 0 for no effect and ±100 for the full control effect
Target sequence (P35462 whole entry, looked up): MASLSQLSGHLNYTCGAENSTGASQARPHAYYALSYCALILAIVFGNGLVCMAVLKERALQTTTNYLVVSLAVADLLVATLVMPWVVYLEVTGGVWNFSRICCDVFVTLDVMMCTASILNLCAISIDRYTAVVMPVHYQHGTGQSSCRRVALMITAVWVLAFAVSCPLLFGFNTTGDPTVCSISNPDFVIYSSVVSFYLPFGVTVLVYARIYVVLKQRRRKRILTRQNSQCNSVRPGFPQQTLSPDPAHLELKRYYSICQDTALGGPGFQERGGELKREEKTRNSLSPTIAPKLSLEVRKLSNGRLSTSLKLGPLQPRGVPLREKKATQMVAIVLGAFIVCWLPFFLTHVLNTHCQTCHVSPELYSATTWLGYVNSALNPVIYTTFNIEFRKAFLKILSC
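Cells expressing the human receptor were seeded at 1500 cells/well, incubated overnight at 37 degrees C in 5% CO2, then exposed to library compounds with dopamine controls for 90 minutes at 37 degrees C before luminescent detection.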
DRD3 agonist: activates the human D3 dopamine receptor; P35462; D3R DiscoveRx beta-arrestin cells, luminescence, 90 min; max activation, %; actives 0.58% (n = 410,000); AID 652048; in the data active = max activation above about 30%; note: 0% is about no effect
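Agonist-mode cell screen: cells plated at 1500/well and incubated overnight at 37 °C, then exposed to library compounds for 90 min at 37 °C. Detection reagent was added for 30–60 min at room temperature, and luminescence was read.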
Active calls of the source: *; ? = inconclusive; / = not tested or not shown; ! = not confirmed by another sample. Most compounds without a hit are left out; they make up all but 6% or so of the library.

SMILES	D1 agonist	D1 antag	D1 PAM	D3 antag	DRD3 agonist
CCn1c(CNc2ccc(Cl)cc2)nnc1SCC(=O)OC1CCCCC1	9	0	-4	-29	-10
Cc1ccc2oc(=O)c3cc(C(=O)NCCCN4CCCCCC4)sc3c2c1	1	7	2	-12	-10
COc1ccc(CCNCCC(c2ccccc2)c2ccccc2)cc1OC	/	/	/	-29	0
Cc1cc(N2CCCC2)ccc1/C=C1\NC(=S)N(C)C1=O	213*	-8	7	0	-17
O=C1CCCC2=C1C(c1ccc(O)cc1)c1c(ccc3ccccc13)N2 (configuration not stated)	1	-53*	-13	-21	11
C=CCSc1nnc(-c2cc3c(C(F)(F)F)nn(C)c3s2)n1C	/	/	/	0	-4
CN(C(=O)CO)c1c(I)c(C(=O)NCC(O)CO)c(I)c(C(=O)NCC(O)CO)c1I (configuration not stated)	/	/	/	/	7
O=c1c2[nH]c3ccsc3c2cnn1Cc1ccccc1F	1	21	-7	/	/
CC1CCN(C(=O)Cn2c(=O)oc3cc(S(=O)(=O)N4CCCCC4)ccc32)CC1	2	-10	48*!	-7	1
Cc1nn(CC(=O)NCCCN2CCN(Cc3ccccc3)CC2)c(=O)c2cc(-c3ccccc3)nn12	4	-15	-5	-66*	-17
COC(=O)N(C)C[C@@H]1OCc2cn(nn2)CCCC(=O)N([C@@H](C)CO)C[C@H]1C	/	/	/	22	5
CC(C)Oc1ccc(CNS(=O)(=O)c2cnc(N)nc2)cc1	0	27	-2	/	8
Cc1ccc(OCC(O)CN2CCN(c3ccc(C)cc3)CC2)cc1 (configuration not stated)	0	-6	-10	-88*	-21
O=C(COC(=O)c1ccc(S(=O)(=O)NCc2ccco2)cc1)NCc1ccc(F)cc1	4	-41*	-4	-20	-13
COc1ccc(Cc2nnc(NC(=O)CSc3ccc(C)cc3)s2)cc1OC	224*	-1	6	-17	7
O=C(C#Cc1ccccc1)c1cccc([N+](=O)[O-])c1	1	-14	-4	-56*	-8
O=C(c1ccco1)N1CCN(C(=O)c2cccs2)CC1	4	-5	7	-56*	-2
c1cncc(Nc2c3ccccc3nc3ccccc23)c1	3	-31*	-15	-8	3
CC[C@@]12C(=O)N(c3ccc(C)cc3)C(=O)N1[C@H](c1cccc(C)c1)[C@@H]1C(=O)N(Cc3ccccc3)C(=O)[C@@H]12	5	6	-7	0	30*
Cc1cc(NS(=O)(=O)c2ccc(NC(=O)COc3c(C)cc(Br)cc3C)cc2)no1	88*!	6	-6	4	7
C#CC(=O)N(c1cc(OC)ccc1OC)C(C(=O)NC1CCCC1)c1cccs1 (configuration not stated)	0	10	0	-62*	-6
CCOc1cc(C(=O)NCCN2C(=O)S/C(=C\c3cccnc3)C2=O)cc(OCC)c1OCC	4	-49*	-5	-8	-3
O=C(O)[C@@H]1[C@H]2C[C@H]3c4[nH]c5ccccc5c4CCN3C[C@@H]2CC[C@@H]1O	2	17	-6	-61*	-71
CCN(Cc1nc(-c2ccc(OC)c(OC)c2)no1)S(=O)(=O)c1ccc(OC)cc1	1	-34*	2	/	4
COc1ccc([N+](=O)[O-])cc1NC(=O)Nc1cccc(Cl)c1	5	-41*	-3	-27	-9
SMILES	D1 agonist	D1 antag	D1 PAM	D3 antag	DRD3 agonist
CCc1ccc(S(=O)(=O)Nc2ccc(O)c3c(=O)cc(-c4ccccc4Cl)oc23)cc1	1	2	-1	-22	-42
Cc1ccc(NC(=O)COC(=O)CCCC2=NS(=O)(=O)c3ccccc3N2)cc1C	2	-6	8	6	7
CCCCCOC(=O)C1=C(C)NC(=O)NC1c1ccccc1 (configuration not stated)	3	-36*	-4	11	-2
Cc1cccc(/N=C/c2sc3ccccc3c2O)n1	52*	3	-6	-21	4
COc1ccc(S(=O)(=O)N2CCN(C(=O)[C@H](Cc3ccccc3)NC(=O)c3ccco3)CC2)cc1	1	7	-2	1	-1
CCC(=O)NC(=S)Nc1ccc(NC(=O)c2cccc([N+](=O)[O-])c2C)cc1	6	-40*	-10	-5	-2
CN(Cc1cn(-c2ccccc2)nc1-c1cc2ccccc2o1)C(=O)CCC(=O)O	-2	4	-1	2	46*
Cc1cc(/C=N/n2cnnc2)c(C)n1-c1ccc(Cl)cc1	7	-9	-7	1	-6
CCCOc1ccc(NC(=O)CC2C(=O)N(c3ccc(C)cc3)C(=O)N2Cc2cccc(OC)c2)cc1 (configuration not stated)	5	-13	-3	/	9
C=CCC1CCCCC1=C(C#N)c1ccccc1 (configuration not stated)	/	/	/	2	3
Cc1cccc(CN2[C@H](COC(=O)Nc3ccccc3)C=CS2(=O)=O)c1	/	/	/	-10	1
CC1CN(C(=O)CSc2nnc(-c3cccs3)n2N)CC(C)O1 (configuration not stated)	2	-34*	8	19	9
Cc1ccc(OCc2cc(C(=O)N3CCN(C)C[C@@H]3c3ccccc3)no2)cc1C	9	-31*	-2	28	1
O=C(CC1S/C(=N/N=C2CCCCCC2)NC1=O)Nc1ccc(Br)cc1F (configuration not stated)	1	17	3	-2	3
CCOC(=O)Cc1csc(NC(=O)CN2CCCCC2)n1	6	14	-3	-55*	-8
COc1cccc(NC(=O)C2CCCN(S(=O)(=O)c3c(C)[nH]c(=O)[nH]c3=O)C2)c1 (configuration not stated)	0	1	6	/	-5
O=C(Cn1cnc2c(cnn2-c2ccccc2)c1=O)N1CCOCC1	3	-9	4	3	2
COc1ccc(C(CCNCc2ccc(N(C)C)cc2)c2ccccc2)cc1 (configuration not stated)	28	4	0	-6	-2
CO/N=C/c1ccc(N2CCN(C(=O)c3ccc(F)cc3)CC2)c([N+](=O)[O-])c1	20	-27	-8	27	1
CC(C)CN(CC(C)C)C(=O)C1CCCN(S(=O)(=O)c2ccc3c(c2)oc(=O)n3C)C1 (configuration not stated)	1	-31*	-1	/	9
Oc1c(Br)cc(Br)cc1C=Nc1cccc2ncccc12	/	/	/	-27	-14
CS/C(=C\[N+](=O)[O-])Nc1ccc(Cl)cc1	1	11	-4	-84*	-16

High-throughput results from PubChem BioAssay.
